# Laboratory results taken from PubChem BioAssay AID560 (The Scripps Research Institute Molecular Screening Center, 2006).
# Out of some 65,000 compounds screened, about 980 (1.5%) were called active.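 Rule for the calls: active = activation above the mean of all tested compounds plus 3 SD (cut at about 49% in these data); inactive = the rest.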 Many of the other results were omitted from the sample, so actives are more common in it than they were.
# Molecular target: Nuclear receptor ROR-alpha (Homo sapiens) (UniProt P35398)
# Sequence (P35398 whole entry, looked up): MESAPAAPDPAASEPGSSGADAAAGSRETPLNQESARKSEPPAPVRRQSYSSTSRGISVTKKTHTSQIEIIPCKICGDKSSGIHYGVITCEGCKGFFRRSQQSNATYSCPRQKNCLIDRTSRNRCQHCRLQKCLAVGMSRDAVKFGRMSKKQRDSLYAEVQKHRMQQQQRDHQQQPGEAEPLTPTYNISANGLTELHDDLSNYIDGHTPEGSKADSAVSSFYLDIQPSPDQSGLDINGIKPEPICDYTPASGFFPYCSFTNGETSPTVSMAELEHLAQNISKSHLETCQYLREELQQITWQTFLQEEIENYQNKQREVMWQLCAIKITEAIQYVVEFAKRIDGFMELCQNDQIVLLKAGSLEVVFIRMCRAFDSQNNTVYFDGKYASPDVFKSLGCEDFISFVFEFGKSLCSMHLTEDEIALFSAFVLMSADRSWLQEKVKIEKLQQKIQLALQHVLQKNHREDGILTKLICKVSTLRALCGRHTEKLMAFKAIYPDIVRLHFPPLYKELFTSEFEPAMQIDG
# Assay: activators of orphan receptor RORA, primary screen, cell-based, luminescence (AID 560);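 note: 0% = DMSO-treated RORA cells and 100% = added signal equal to DMSO minus mock-transfected cells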
# Conditions: CHO-K1 Gal4-RORA LBD luciferase reporter, at 10 µM, hits give high values, percent increase over mock-subtracted basal signal
row,SMILES,activation
1,O=C(O)C1OC(C(=O)O)C2C1C(F)(F)C2(F)F (stereo not drawn),-1.8% (inactive)
2,Cc1noc(C)c1C(=O)Nc1ccccn1,-8.4% (inactive)
3,O=c1/c(=C/c2ccc(CNS(=O)(=O)c3ccccc3)o2)sc2n1CCN=2,-17.5% (inactive)
4,Cn1c(COc2ccc(Cl)cc2)nc2ccccc2c1=O,7.3% (inactive)
5,CC(C)NS(=O)(=O)c1ccc(NC(=O)c2cccnc2)cc1,25.4% (inactive)
6,Cc1ccc(C(=O)NC2CCN(C(=O)N3CCOCC3)CC2)cc1,-4.3% (inactive)
7,CC(=O)Nc1ccc(NC(=O)CN2CCCC(C)C2)c(Cl)c1 (stereo not drawn),7.9% (inactive)
8,O=C(CN1CCN(c2ccccn2)CC1)NCc1cccs1,1.8% (inactive)
9,COc1cc(C(=O)Nc2nccs2)cc(OC)c1OC,-15.9% (inactive)
10,COc1ccc(C2C(C(=O)Nc3ccccc3OC)=C(C)Nc3nnnn32)c(OC)c1 (stereo not drawn),7.2% (inactive)
11,O=C(COc1ccccc1)N1CCc2ccccc2C1,18.5% (inactive)
12,Cc1ccc2c(c1)N(C(=O)CCC(=O)N1CCc3ccccc3C1)CCO2,0.5% (inactive)
13,O=C(Nc1nn(Cc2ccccc2F)cc1Br)c1cccs1,-5.3% (inactive)
14,Cc1cc2nc(-c3ccc(NC(=O)c4cccnc4)cc3)oc2cc1C,71.6% (active)
15,O=C(Nc1ccc(Cl)cn1)Nc1cccs1,42.6% (inactive)
16,COc1cc(N=Cc2c(O)[nH]c3ccccc23)cc(OC)c1OC,-15.8% (inactive)
17,O=C(Nc1ccccc1F)c1cc(S(=O)(=O)N2CCCCC2)cs1,0.6% (inactive)
18,Cc1cc(C)c2c(c1)cc(C)c1nnc(SCC(=O)Nc3cc(C)on3)n12,44.5% (inactive)
19,COc1ccc(N2C(=O)C3CCCN3C2c2cccc(OC)c2)cc1 (stereo not drawn),-2.9% (inactive)
20,COc1ccc(-c2nc(SCC(=O)N3CCOCC3)n[nH]2)cc1,8.1% (inactive)
21,Cc1cccc(-n2ncc3c(N4CCc5ccccc54)ncnc32)c1,2% (inactive)
22,Cc1ccc(-n2c(SCC(=O)Nc3ccc4c(c3)OCO4)nnc2-c2ccoc2C)cc1,-1.7% (inactive)
23,COc1ccccc1N1CCN(C(=O)c2cc(-c3ccc(Br)cc3)on2)CC1,-2.4% (inactive)
24,O=C(NCc1cn2ccsc2n1)Nc1ccc(Cl)cc1,10.4% (inactive)
25,CC(=O)N1CSCC1C(=O)O (stereo not drawn),15.8% (inactive)
26,COc1cc(C2C(C#N)=C(N)Oc3n[nH]c(-c4ccccn4)c32)cc(OC)c1OC (stereo not drawn),7.4% (inactive)

row,SMILES,activation
1,CCCn1c(=O)c(-c2ccccc2)c(O)c2ccccc21,5.6% (inactive)
2,CCOC(=O)c1cnc(SCC(=O)NCc2ccco2)nc1N,-10.7% (inactive)
3,O=C1CCCC2=C1C(c1cccs1)n1nc(SCc3ccccc3)nc1N2 (stereo not drawn),-13.1% (inactive)
4,COc1cccc(C(=O)c2cc3ccc(O)cc3oc2=O)c1,0.2% (inactive)
5,C[N+]1(CCNC(=O)/C=N/O)CCCCC1,-28.3% (inactive)
6,O=C(Nc1ncccn1)c1cccs1,-6.7% (inactive)
7,O=C(Nc1ccc(Cl)cc1)c1ccsn1,59.5% (active)
8,c1ccc(Nc2nc(-c3ccncc3)cs2)nc1,50.9% (active)
9,O=S(=O)(NCc1ccccn1)c1ccc(Br)s1,-0.5% (inactive)
10,O=C(CCn1c(=O)oc2ccccc21)Nc1ccon1,8.2% (inactive)
11,Cn1c(=NC(=O)c2ccco2)sc2cccc(F)c21,61.5% (active)
12,CCN(CC)S(=O)(=O)c1cccc(C(=O)Nc2ccccc2)c1,2.7% (inactive)
13,O=C(c1cc(-c2ccccc2O)on1)N1CCCC1,18.2% (inactive)
14,Cc1ccsc1-c1nc(CSCC(=O)NCCN2CCCC2)c(C)o1,4.3% (inactive)
15,N#CC(=C1SC=CS1)c1nc(-c2ccccc2)cs1,59.7% (active)
16,Cc1cc(O)ccc1-c1cnc2ccccc2n1,30.5% (inactive)
17,CC1CCC(NC(=O)c2ccc(N3CCCC3=O)cc2)CC1 (stereo not drawn),61.7% (active)
18,N#C/C(=C1\CCCN1)c1nc(-c2ccccc2)cs1,6.4% (inactive)
19,Cc1ccc(NC(=O)CN2CCC3(O)CCCCC3C2c2ccc3c(c2)OCO3)c(C)c1 (stereo not drawn),11.9% (inactive)
20,COc1ccc(CC(=O)Nc2ccc(-c3nnc(-c4ccccc4)o3)cc2)cc1,8.7% (inactive)
21,CC(=O)N1CCN(c2ccc(NCc3ccc(C(C)C)cc3)cc2)CC1,-17.3% (inactive)
22,Cn1c(=O)n(CCc2ccccc2)c(=O)c2c1nc1n2CCCN1c1ccccc1,8.2% (inactive)
23,CC(C)CC(=O)N=C1SC2CS(=O)(=O)CC2N1CCc1ccccc1 (stereo not drawn),-3.3% (inactive)
24,COc1ccc(N=Cc2c(O)[nH]c3ccccc23)cc1OC,55.7% (active)
25,CCn1c(CSc2ncccn2)nnc1SCC(=O)N1c2ccccc2CC1C (stereo not drawn),-7.8% (inactive)
26,CC(C)C(=O)Nc1cccc(C(=O)Nc2ccc3c(c2)OCO3)c1,31.6% (inactive)

row,SMILES,activation
1,COc1ccc(-c2noc(-c3cccc(OC)c3OC)n2)cc1OC,89.8% (active)
2,CCCCOc1ccc(NC(=O)CSCC(=O)OCC)cc1,-11.3% (inactive)
3,CCNC(=O)CN(c1ccc(C)cc1)S(=O)(=O)c1ccc(SC)cc1,-24% (inactive)
4,COC(=O)C(C)Sc1ccc2nnc(-c3cccc(F)c3)n2n1 (stereo not drawn),-8% (inactive)
5,O=C(c1cc(-c2cccs2)on1)N1CCCCC1,63.4% (active)
6,O=C(c1ccco1)N(Cc1nc2ccccc2c(=O)[nH]1)C1CCCC1,-21.9% (inactive)
7,COc1ccc(-c2nc(-c3ccccc3)no2)c(OC)c1,-78.4% (inactive)
8,CN(Cc1ccccc1)Cc1ccccc1F,5.2% (inactive)
9,COc1ccc(OCCCON2C(=O)c3ccccc3C2=O)cc1,-11.1% (inactive)
10,O=C(NC12CC3CC(CC(C3)C1)C2)N1CCCC(CO)C1 (stereo not drawn),-9.5% (inactive)
11,Clc1ccc(Nc2nc(-c3cccs3)cs2)nc1,41.7% (inactive)
12,CCOc1cc(C(=O)Nc2ncccn2)cc(OCC)c1OCC,-3.1% (inactive)
13,O=C(C1CCC1)N1CCc2cc(S(=O)(=O)NCc3cccnc3)ccc21,16.4% (inactive)
14,Cc1cccc(NC(=O)c2ccc3ccccc3n2)n1,83% (active)
15,CC(C)OC(=O)c1sc2nc3c(cc2c1N)C(=O)CCC3,47.6% (inactive)
16,OCCCN1c2ccccc2Nc2nnc(-c3ccccc3)cc21,56.8% (active)
17,O=C(Nc1cccc(Cl)c1)OCc1ccccn1,69.9% (active)
18,CC(=O)Oc1ccc(C(=O)Nc2nccs2)cc1,61% (active)
19,COC(=O)c1sc(NC(=O)c2ccc(OC)cc2OC)nc1C,-38.1% (inactive)
20,COc1ccc(O)c(C(=O)c2cnc3onc(C(C)C)c3c2)c1,12.5% (inactive)
21,COc1ccc(C(=O)Nc2nncs2)c(OC)c1,62.9% (active)
22,Oc1ccc(Cl)cc1/C=N/c1nc2ccccc2[nH]1,51.7% (active)
23,COC(=O)c1c(NC(=O)c2cccs2)sc2c1CCCC2,19.4% (inactive)
24,CC(C)c1nc2oc3c(N4CCN(C)CC4)ncnc3c2c2c1CCC2,13.9% (inactive)
25,O=C(c1cccs1)N1CCN(C(=O)N2CCOCC2)CC1,8.8% (inactive)
26,CCOc1ccc(-c2nnc(-c3ccco3)o2)cc1,-31.6% (inactive)
